In PubChem BioAssay (NCI) one finds growth data, which are given here for 8 compounds.

Experiment in all cases: NCI-60 one-dose screen, 48 h (100 = growth as untreated, 0 = no growth, -100 = all killed)
Holding throughout (conditions): 10 µM unless noted

Experiment [1] deals with SK-MEL-2 melanoma.
In experiment [2] the test system is EKVX NSCLC.
Experiment [3] relates to SN12C renal.
In experiment [4] the test system is TK-10 renal.
Experiment [5] relates to ACHN renal.
Experiment [6] concerns CAKI-1 renal.
Experiment [7] concerns A498 renal.
Experiment [8] concerns CCRF-CEM leukemia.
Experiment [9] concerns MOLT-4 leukemia.
For experiment [10], the system named is SR leukemia.
Experiment [11] has as its system RPMI-8226 leukemia.
Experiment [12] has as its system OVCAR-8 ovarian.
The test system of experiment [13] is OVCAR-5 ovarian.
Experiment [14] relates to SK-OV-3 ovarian.
Experiment [15] relates to IGROV1 ovarian.
In experiment [16] the test system is OVCAR-3 ovarian.
Experiment [17] relates to HS 578T breast.
Experiment [18] concerns NCI/ADR-RES ovarian.
The subject of experiment [19] is OVCAR-4 ovarian.
Experiment [20] relates to UO-31 renal.

The panel holds about 83,000 compounds, 20% with a hit somewhere; the sample as a whole holds those more often.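 Treatment: one concentration, 48 hours, 96-well format. Scoring: percent growth, with anything below 10 considered active.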 Unmarked numbers belong to inactive results. The source made the active and inactive calls.

Take `O=C(Nc1ccc(Cl)cc1)Oc1c(Cl)c(Cl)c(Cl)c(Cl)c1Cl`: the growth is 95.7% in experiment [1]; 80.6% in [2]; 97.6% in experiment [3]; 115% in [4]; 87.9% in [5]; 86.1% in experiment [6]. The growth in [7] was 74.6%; in [8] it was 92.1%; in experiment [9] it was 95.6%; in [10] it was 93.6%; in experiment [11], 90.5%; in [12] it was 99.9%. The growth is 94.6% in [13]; 90% in experiment [14]; 85.9% in [15]; 98.8% in experiment [16]; 87.8% in experiment [17]; 94% in experiment [18].
Regarding `O=C1/C=C/[C@@H](O)[C@@H]2C[C@@H](O)C[C@H]2/C=C/CCC[C@@H](O)CCO1`, the growth in [1] was 122%; in experiment [2] it was 82%; in experiment [3], 106%; in experiment [4], 115%; in experiment [5] it was 104%; in [6] it was 83.7%. The growth in [7] is 66.7%; in experiment [8], 116%; in experiment [9] it was 106%; in [10] it was 101%; in experiment [11], 126%; in experiment [12], 66.6%. The growth in experiment [13] was 113%; in experiment [19] it was 85.4%; in [14], 90.3%; in experiment [15], 108%; in [16], 106%; in experiment [17], 41.9%. For the same compound, the growth in experiment [18] was 89.2%.
For the compound `O=S(=O)(NCCNc1nccc(-c2c(-c3ccc(F)c(O)c3)nc3sccn23)n1)c1ccc(F)cc1`, the growth is 12.3% in experiment [1]; 55.7% in [2]; 28.5% in experiment [3]; 3.56% (active) in [20]; 83.5% in experiment [4]; 19.7% in experiment [5]. For the same compound, the growth in experiment [6] was 20.6%; in experiment [7], 70.9%; in experiment [9], 11.7%; in experiment [10], 1.25% (active); in experiment [11], 11.5%; in [12] it was 29%. Also, the growth in experiment [13] was 67.9%; in [19], 31.5%; in experiment [14], 36.1%; in experiment [15], 12.2%; in experiment [16] it was 39.4%; in experiment [17] it was 26.9%. Also, the growth in experiment [18] was 92.6%.
As for `CCCn1nc(C(=O)N(C)Cc2ccccc2)c2c1CCC(N1CCc3ccccc31)C2` (stereo not given), the growth in experiment [1] is 106%; in experiment [2] it was 95.2%; in [3], 98.9%; in [20], 81.4%; in experiment [4] it was 105%; in experiment [5], 96%. The growth is 86.7% in experiment [6]; 95.9% in [7]; 89.9% in experiment [9]; 104% in [10]; 90.8% in experiment [11]; 92.2% in experiment [13]. For the same compound, the growth is 102% in experiment [19]; 112% in [14]; 85.1% in [15]; 102% in experiment [16]; 96.4% in [17]; 94.4% in [18].
On to `CN(Cc1cnc2nc(N)nc(N)c2n1)c1ccc(C(=O)NC(CCC(=O)O)C(=O)O)cc1Br` (stereo not given), for which the growth in [1] was 67.4%; in [2], 67.6%; in experiment [3] it was 26%; in experiment [4] it was 50.4%; in experiment [5], 15.8%; in [6], 19%. Further, the growth was 76.4% in [7]; 37.9% in [8]; 30.5% in experiment [9]; 34.1% in [10]; 54.3% in [11]; 45.5% in experiment [12]. Further, the growth is 27.7% in experiment [13]; 75% in experiment [19]; 45.3% in [14]; 40.9% in experiment [15]; 53.8% in [16]; 96.7% in experiment [17]. The growth in [18] was 38.4%.
As for `C/C(Cc1ccc(Cl)cc1)=C(\c1ccc(OCCCN(C)C)cc1)c1ccc(OC(=O)Cc2ccccc2)cc1`, the growth in [1] was 100%; in [2] it was 101%; in experiment [3] it was 105%; in experiment [4], 98.4%; in [5] it was 107%; in [6], 97%. Further, the growth in experiment [7] was 113%; in [8] it was 83.6%; in experiment [9] it was 77.3%; in experiment [10], 77.3%; in [11], 105%; in [12] it was 113%. The growth in experiment [13] was 105%; in experiment [19] it was 107%; in experiment [14] it was 85.6%; in [15] it was 106%; in experiment [16], 101%; in experiment [17], 105%. Moreover, in experiment [18], the growth was 103%.
As to `CC1(C)CC[C@]2(CO)CC[C@]3(C)[C@H](CC[C@@H]4[C@@]5(C)CCCNC(C)(C)[C@@H]5CC[C@]43C)[C@H]2[C@H]1O`, the growth in experiment [1] was 102%; in experiment [2] it was 95.2%; in [3], 86.2%; in experiment [4], 86.5%; in experiment [5], 101%; in experiment [6], 95.3%. Also, the growth is 93.4% in experiment [7]; 61.2% in experiment [8]; 54.1% in experiment [9]; 10.5% in [10]; 31.4% in experiment [11]; 95% in [12]. In addition, the growth in experiment [13] is 92.8%; in experiment [19], 89.7%; in experiment [14] it was 92.5%; in experiment [15], 82.3%; in experiment [16], 94.3%; in [17], 83.5%. Moreover, the growth in experiment [18] is 93.1%.
On to `Clc1c(Cl)[n+](Cc2ccc3ccccc3c2)cn1Cc1ccc2ccccc2c1`, for which the growth in experiment [1] was -55% (active); in experiment [2] it was 38.7%; in experiment [3], 28.1%; in experiment [4] it was -63% (active); in experiment [5], 84.7%; in [6], 89.7%. Besides, the growth was 54.7% in experiment [7]; 6.14% (active) in [8]; -0.428% (active) in experiment [9]; -55.6% (active) in experiment [10]; -43% (active) in [11]; -10.7% (active) in experiment [12]. Moreover, the growth was 54.9% in experiment [13]; -3.18% (active) in experiment [19]; 19% in experiment [14]; -20.3% (active) in [15]; -21.8% (active) in experiment [16]; 53.1% in experiment [17]. For the same compound, the growth in [18] is 97.8%.
